Our source for the outcome values is PubChem BioAssay (NCATS).

Inconclusive results are not listed. Active and inactive are the calls of the source. The call rests on the fitted dose curve; in most records, active means well fitted inhibition curve with a large enough effect; inconclusive means small, poorly fitted or top-dose-only effect; inactive means flat fitted curve, though single readings scatter.

The experiment has as its system CRL-7250. Put plainly: qHTS assay to identify novel small-molecules to repurpose for Merkel cell carcinoma treatment (AID 1296009). Further: nearly all actives have a fitted effect of over 60% in size. To be noted: MCC and control cell lines, CellTiter-Glo viability, 72 h; at 44.8 µM (top of the series) unless noted. An outline of the steps: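 72 hr, 37 degree celsius; NPC 8-pt / MIPE 11-pt dose response; compound pinned in DMSO; CellTiter-Glo, 10 min RT, luminescence; normalized to no-cell and DMSO controls.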
In general terms: In qHTS, concentration-response curves come from the screen itself.
For the compound `CO/N=C(\C(=O)O)c1csc(NC(=O)CCl)n1`, the outcome was inactive.
Under `Oc1ccc(O)cc1` stands “inactive”.
Next, `CC1(C)OC(=O)Nc2ccc(Br)cc21`: “inactive”; `O=S(=O)(c1cccc2cnccc12)N1CCCNCC1`: “inactive”; `CC(=O)N1C[C@H](O)C[C@H]1C(=O)O`: “inactive”.
Under `Cc1cccc(CN2CCN(C(c3ccccc3)c3ccc(Cl)cc3)CC2)c1` (stereo unspecified) stands “inactive”; under `COC1=C(OC)C(=O)C(CCCCCCCCCCO)=C(C)C1=O`, “inactive”; under `O=C(c1ccc(F)cc1)C1CCN(CCn2c(=O)[nH]c3ccccc3c2=O)CC1`, “inactive”.
Regarding `OC(CCN1CCCCC1)(c1ccccc1)C1CC2C=CC1C2` (stereo unspecified), the result was inactive.
Under `CCc1cc2cc(OC)c(OC)cc2c(Cc2ccccc2)n1` stands “inactive”; under `CN(Cc1cc(Br)cc(Br)c1N)C1CCCCC1`, “inactive”.
Next, `CN1CCC(OC(c2ccccc2)c2ccccc2)CC1`: “inactive”.
Next, `CCOC(=O)OC(C)OC1=C(C(=O)Nc2ccccn2)N(C)S(=O)(=O)c2ccccc21` (stereo unspecified): “inactive”; `O=C(O)C1CCC1`: “inactive”.
As for `CC(=O)OCC(=O)[C@@]1(O)CCC2C3CCC4=CC(=O)CC[C@]4(C)C3[C@@H](O)C[C@@]21C` (stereo partly specified), the compound was called inactive.
As for `C[C@]12CC[C@@H]3c4ccc(O)cc4CC[C@H]3[C@@H]1CCC2=O`, the result was inactive.
